Source: PubChem
GPR32 ag: activates human resolvin D1 receptor GPR32; O75388; CHO-K1 GPR32 beta-arrestin PathHunter luminescence, 90 min; zero percent set by DMSO-only wells; activation, % at 76.9 µM; 48,000 compounds, 2.5% hits;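 active = activation of at least 60% and not above a set upper limit, about 1 call in 100 departs from these limits; inconclusive = activation of 40% to 60%, or above that upper limit; inactive = activation under 40%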; note: 0% is about no effect
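Agonism was scored by beta-Gal fragment complementation (chemiluminescent read, 1 h detection at ambient temperature) reporting beta-arrestin binding to GPR32 in engineered CHO-K1 cells. Compound treatment lasted 90 min at 37 C, normalized to a DMSO basal control.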
HTT prom inh: inhibitors of huntingtin promoter activity. 48,000 compounds, 0.93% hits. Potency, µM (highest dose often 57.5 µM), for inactives: at the highest dose activity change, negative = inhibition, actives largely listed as inhibitors. HEK293 HTT promoter firefly luciferase reporter, 24 h; note: potency is the fitted concentration of half-maximal effect; nearly all actives have a fitted effect of over 50% in size
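HEK293 luciferase promoter-reporter cells (2,500/well) plated 24 h, then compounds added at up to 57.5 uM final for 24 h at 37 °C. Firefly luminescence by Dual-Glo, normalized to vehicle (0%) and zero RLU (-100%).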
B2AR arrestin ag: agonists recruiting beta-arrestin to human beta2-adrenergic receptor | AID 1347077 | Potency, µM (highest dose often 46.1 µM), hits mostly activators | HTLA Tango cells, beta-arrestin recruitment, luciferase luminescence, 18 h | P07550 | 44,000 tested, under 10 active;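 note: potency is the fitted concentration of half-maximal effect; 0% = DMSO and full agonism = EC100 isoproterenol or metaproterenol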
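First, Tango cells carrying beta2-AR and beta-arrestin fusions received compound up to 46 microM. After 18 hr at 37 degrees C, luciferase substrate was added for 15 minutes, then luminescence gave %Activity for curve fitting.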
HTT-AS act: activates huntingtin-antisense promoter activity | HEK293 HTT-AS promoter firefly luciferase reporter, 24 h; response scale: percent change from vehicle, -100% = no light | Potency, µM (top dose mostly 57.5 µM), for the others: at the highest dose activity change, positive = activation, most hits filed as activators | 48,000 compounds, 0.24% hits | AID 1508624; note: potency is the fitted concentration of half-maximal effect; nearly all actives have a fitted effect of over 55% in size
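HEK293 luciferase promoter-reporter cells (2,500/well) plated 24 h, then compounds added at up to 57.5 uM final for 24 h at 37 °C. Firefly luminescence by Dual-Glo, normalized to vehicle (0%) and zero RLU (-100%).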
FH mod: Identification of activators of human fumarate hydratase by quantitative high-throughput screening; Fumarate hydratase, mitochondrial (Homo sapiens), P07954; Potency, µM (doses to about 79.9 µM), inactives show top-dose activity change, negative = inhibition, most hits filed as inhibitors; 54,000 compounds, 0.22% hits; FH coupled MDH/diaphorase resazurin fluorescence, 15 min; note: potency is the fitted concentration of half-maximal effect; % is set by controls: 0 for no effect and ±100 for the full control effect; the screen sought activators but most active calls are inhibition curves; nearly all actives have a fitted effect of over 45% in size
GALC G270D act: galactocerebrosidase G270D activity enhancement, cell-based. 45,000 compounds, 0.1% hits. 145M-Twi-hGALC-G270D cells (Twitcher mouse brain line with human GALC G270D), HMU-beta-Gal fluorescence, 48 h. Potency, µM (doses to about 57.5 µM), most hits filed as activators; note: potency is the fitted concentration of half-maximal effect; 0% is about no effect; nearly all actives have a fitted effect of over 65% in size
Target sequence (P54803 whole entry G286D): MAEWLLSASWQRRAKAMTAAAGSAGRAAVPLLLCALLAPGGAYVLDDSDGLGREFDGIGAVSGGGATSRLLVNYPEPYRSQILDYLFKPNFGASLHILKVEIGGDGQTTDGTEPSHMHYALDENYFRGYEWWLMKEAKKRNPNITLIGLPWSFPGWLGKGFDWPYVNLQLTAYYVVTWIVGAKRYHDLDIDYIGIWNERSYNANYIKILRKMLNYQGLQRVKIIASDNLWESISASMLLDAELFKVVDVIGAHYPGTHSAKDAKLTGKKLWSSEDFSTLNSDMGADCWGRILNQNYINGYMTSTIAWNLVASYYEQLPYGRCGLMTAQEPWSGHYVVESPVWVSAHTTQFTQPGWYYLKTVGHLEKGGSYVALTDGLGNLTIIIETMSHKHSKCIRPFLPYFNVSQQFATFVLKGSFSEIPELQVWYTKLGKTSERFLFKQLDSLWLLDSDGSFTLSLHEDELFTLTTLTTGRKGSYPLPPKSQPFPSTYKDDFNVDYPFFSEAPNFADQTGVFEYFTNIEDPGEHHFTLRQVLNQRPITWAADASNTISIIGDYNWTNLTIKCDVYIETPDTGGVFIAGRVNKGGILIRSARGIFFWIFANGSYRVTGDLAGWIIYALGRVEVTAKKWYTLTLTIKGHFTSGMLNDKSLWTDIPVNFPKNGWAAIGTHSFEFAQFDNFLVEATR
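Fluorescence readout: HMU-β-gal cleavage by mutant GALC (0.1 mM final, citrate/phosphate pH 5.2 with 1 mg/mL taurocholate), stopped with carbonate/bicarbonate plus Triton X-100. Cells: murine Twitcher 145M-Twi expressing human G270D GALC; qHTS for activators.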
* hit, by the source's call; i = inactive; ? = inconclusive; . = no result shown; ! = not active in a repeat; [ ] = another dose, or the depositor's remark. Most compounds without a hit are left out; they make up all but 3.7% or so of the library. Unless noted, calls come from the whole dose curve; as a rule, active = well fitted curve in the direction sought with a large enough effect; inconclusive = small, poorly fitted or top-dose-only effect, or another doubt; inactive = no such curve, though single readings can be large; an effect the other way counts as inactive or inconclusive.

SMILES | GPR32 ag | HTT prom inh | B2AR arrestin ag | HTT-AS act | FH mod | GALC G270D act
Cc1ccc(Cl)cc1-n1ncc2c(N3CCC(C)CC3)ncnc21 | 62* | ? | i | -29% | -11% | i
CN(C)c1ccc(CNc2nc(-c3ccco3)nn2S(=O)(=O)c2ccc(Cl)cc2)cc1 | -15 | 38% | i | ? | -21% | i
Cc1cc(C)cc(N(CC(=O)Nc2ccc(C(F)(F)F)cc2)S(=O)(=O)c2c(C)[nH]c(=O)[nH]c2=O)c1 | 112* | ? | i | -20% | -12% | i
O=C(CN1C(=O)C2(CCCC2)NCC1c1cc(F)cc(F)c1)Nc1ccc2c(c1)CC1(C2)C(=O)Nc2ncccc21 (stereo unspecified) | . | . | . | . | -2% | .
O=S(=O)(c1ccccc1)n1nc(-c2ccco2)nc1NCc1ccccc1 | -18 | 37% | i | 13µM* | -14% | i
CC(C)(C)Oc1ccc(OCC2Cc3ccccc3CN2C(=O)c2cccc3ccccc23)cc1 (stereo unspecified) | . | . | . | . | -20% | .
CCN1C(=O)CC(C(=O)Nc2ccc(OC)cc2)SC1=Nc1ccc(C)c(C)c1 (stereo unspecified) | 13 | -13% | i | -6% | -3% | i
CC(C)(C)C(=O)OCc1cc(=O)n2nc(C3CCCCC3)sc2n1 | 79* | 10% | i | ? | 6% | i
CN1CCC(Nc2nc(Nc3ccc(Oc4ccccc4)cc3)c3c(=O)[nH]cc(Br)c3n2)CC1 | . | . | . | . | 0% | .
COc1c2c(c(C)c3c1C(=O)OC3)O[C@@]1(C)CCC3(C(C)(C)O)OC(=O)CC[C@]3(C)[C@H]1C2 (stereo partly specified) | . | . | . | . | 0%[53.3 µM] | .
CC(C)CCNc1ncccc1C(=O)N1CCN(Cc2ccccc2)CC1 | . | . | . | . | 4% | .
Cc1cccc(-n2nnc(-c3nc(-c4cccs4)no3)c2N)c1 | 5 | 62% | i | ? | 3% | i
Cc1cc(N2CCN(C)CC2)nc2ccc(NC(=O)Nc3ccccc3Br)cc12 | 103* | -12% | i | -7% | -16% | i
O=C1c2[nH]nc(-c3ccc(F)cc3)c2C(c2ccccc2F)N1c1ccccc1 (stereo unspecified) | 108* | ? | i | -21% | -22% | i
CCOC(=O)c1c(N)n(-c2cccc(OC)c2)c2nc3ccccc3nc12 | 2 | -3% | i | -7% | -3% | 4µM*
COc1ccc2c(C)c(CCC(=O)NCCc3ccccc3)c(=O)oc2c1 | 49 | . | i | . | . | .
Nc1nc(NC2CC2)cc(-c2cccc(Cl)c2Cl)n1 | . | . | . | . | 0% | .
COc1ccc(-n2c(SCC(=O)N3CCc4ccccc43)nc3c([nH]c4ccccc43)c2=O)cc1 | 110* | -8% | i | -5% | 2% | i
c1ccc2c(c1)CCc1ccccc1N2 | 119* | 10% | . | 12% | ? | i
CC(C)C[C@@H]1NC(=O)[C@@H](Cc2ccccc2)NC(=O)C(CCCCCC(=O)C2CO2)NC(=O)[C@@H]2CCCCN2C1=O (stereo partly specified) | . | . | . | . | 5%[53.3 µM] | .
N#Cc1c(-n2ncnc2-c2cccc(Br)c2)sc2c1CCCCC2 | 13 | ? | i | -13% | -10% | i
COc1ccc(NS(=O)(=O)c2ccc3[nH]c4c(c3c2)CCCCCC4)cc1 | 74* | ? | i | -28% | ? | i
CCn1c(=O)cc(OCC(=O)NCc2ccccc2Cl)c2ccccc21 | 71* | 0% | i | -17% | 2% | i
CC(C)(C)C(=O)Nc1ccc2nc(SCc3ccccc3)sc2c1 | 120* | -16% | i | 2% | -13% | i
COc1ccc(-c2nnc(SCC(=O)N3CCC(C)CC3)o2)cc1 | 78* | -3% | i | 0% | -8% | i
SMILES | GPR32 ag | HTT prom inh | B2AR arrestin ag | HTT-AS act | FH mod | GALC G270D act
Cc1cc2c(C(C)C)c(O)c(O)c(C=O)c2c(O)c1-c1c(C)cc2c(C(C)C)c(O)c(O)c(C=O)c2c1O | -19 | ? | . | -89% | 28µM*! | i
Cc1ccc(N(CC(=O)Nc2ccc(C)c(F)c2)S(=O)(=O)c2c(C)n[nH]c2C)cc1 | 102* | -25% | i | -22% | -20% | i
CCc1cccc(NC(=O)Nc2cn(C)c(=O)c3ccccc23)c1 | -59 | ? | i | -31% | ? | i
Cc1nc2n(c(=O)c1CCN1CCC(c3noc4cc(F)ccc34)CC1)CCCC2O (stereo unspecified) | -3 | . | . | . | -18%[53.3 µM] | .
COc1ccc(NC(=O)c2noc3c2CSc2ccccc2-3)cc1Cl | -21 | 3% | i | 7% | -2% | i
Cc1ccc(-c2onc(C)c2C)cc1S(=O)(=O)N1CCOc2ccc(Cl)cc21 | 8 | ? | i | -91% | -17% | i
CC1CCN(C(=O)CSc2nnc(-c3ccccc3)o2)CC1 | -8 | 24% | i | ? | -4% | i
C=C1[C@@H]2[C@H]3OC(=O)C(=C)[C@@H]3CC[C@@](C)(O)[C@@H]2C[C@@H]1O[C@@H]1O[C@H](CO)[C@@H](O)[C@H](O)[C@H]1O | . | . | . | . | 0%[53.3 µM] | .
COc1ccc(Cn2c(C(=O)O)c(CNCCc3ccco3)c3ccc(C)cc32)cc1 | 104* | -17% | i | -24% | -19% | i
CCC(Oc1ccccc1)C(=O)N1CCN(Cc2cc(=O)n3nc(-c4cccc(C)c4)sc3n2)CC1 (stereo unspecified) | 61* | ? | i | -41% | 1% | i
CC(=O)c1ccc(NS(=O)(=O)c2ccc3[nH]c4c(c3c2)CCCCCC4)cc1 | 73* | ? | i | -21% | ? | i
CCOc1ccc(CCNC(=O)c2cc3cc4ccc(OC)cc4nc3s2)cc1OCC | 65* | -3% | i | -9% | -14% | i
Cc1c(C(=O)Nc2ccc(Oc3ccnc4[nH]cc(-c5ccccc5)c34)c(F)c2)c(=O)n(-c2ccc(F)cc2)n1C | . | . | . | . | -11% | .
COc1ccc2[nH]cc(CCNC(=O)Nc3cccc(F)c3)c2c1 | 93* | -4% | i | -17% | -13% | i
Nc1c(C(=O)NCc2ccc3c(c2)OCO3)nnn1CC(=O)Nc1ccc(Br)cc1 | 61* | -10% | i | -12% | -3% | i
